# Test results: PubChem BioAssay (NCATS)
# Inconclusive results are not listed. A call without a number means that no potency is given here. Values without a mark were called inactive. The source made the active and inactive calls. The call rests on the fitted dose curve; in most records, active means well fitted curve in the direction sought with a large enough effect; inconclusive means small, poorly fitted or top-dose-only effect, or another doubt; inactive means no such curve, though single readings can be large; an effect the other way counts as inactive or inconclusive. Where a SMILES comes first, the peptide text is derived from it. Bridges are numbered along the chain shown (N, C = ends). [ ]: non-standard residue; d: D form. hArg = N=C(N)NCCCC[C@H](N)C(=O)O; Mpa = O=C(O)CCS
# Columns and labels:
# MCC-13 = assay: qHTS assay to identify novel small-molecules to repurpose for Merkel cell carcinoma treatment (AID 1296009); conditions: MCC and control cell lines, CellTiter-Glo viability, 72 h; series mostly up to 46 µM; further: nearly all actives have a fitted effect of over 60% in size
# How it was run: (§1)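 Cells exposed to NPC (8-point) and MIPE (11-point) compound dilutions for 72 hr at 37 degree celsius; viability read by CellTiter-Glo luminescence, normalized to no-cell and DMSO in-plate controls.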
# MCC-26 = assay: as above; conditions: MCC and control cell lines, CellTiter-Glo viability, 72 h; series mostly up to 46 µM
# How it was run: as §1
# MKL-1 = assay: as above; conditions: MCC and control cell lines, CellTiter-Glo viability, 72 h; series mostly up to 46 µM
# How it was run: as §1
# MKL-2 = assay: as above; conditions: MCC and control cell lines, CellTiter-Glo viability, 72 h; series mostly up to 46 µM
# How it was run: as §1
# UISO = assay: as above; conditions: MCC and control cell lines, CellTiter-Glo viability, 72 h; series mostly up to 46 µM
# How it was run: as §1
# WaGa = assay: as above; conditions: MCC and control cell lines, CellTiter-Glo viability, 72 h; series mostly up to 46 µM
# How it was run: as §1
# C33A = assay: Primary qHTS to identify gynecologic anti-cancer compounds using libraries of approved drugs and bioactive compounds (AID 1345084); conditions: Gynecologic cancer cell panel viability, ATPlite luminescence, 48 h; series mostly up to 57.5 µM; further: nearly all actives have a fitted effect of over 55% in size
# How it was run: (§2)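 Five-point cytotoxicity, 48 h drug exposure at 37 C, 5% CO2, on cells seeded 16 h beforehand. ATP content read by ATPlite luminescence.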
# CASKI = assay: as above; conditions: Gynecologic cancer cell panel viability, ATPlite luminescence, 48 h; series mostly up to 57.5 µM
# How it was run: as §2
# Es-2 = assay: as above; conditions: Gynecologic cancer cell panel viability, ATPlite luminescence, 48 h; series mostly up to 57.5 µM
# How it was run: as §2
# HeLa = assay: as above; conditions: Gynecologic cancer cell panel viability, ATPlite luminescence, 48 h; series mostly up to 57.5 µM
# How it was run: as §2
# Hek293T = assay: as above; conditions: Gynecologic cancer cell panel viability, ATPlite luminescence, 48 h, control line for the selectivity index; series mostly up to 57.5 µM
# How it was run: as §2
# JEG-3 = assay: as above; conditions: Gynecologic cancer cell panel viability, ATPlite luminescence, 48 h; series mostly up to 57.5 µM
# How it was run: as §2
# OV90 = assay: as above; conditions: Gynecologic cancer cell panel viability, ATPlite luminescence, 48 h; series mostly up to 57.5 µM
# How it was run: as §2
# PA-1 = assay: as above; conditions: Gynecologic cancer cell panel viability, ATPlite luminescence, 48 h; series mostly up to 57.5 µM
# How it was run: as §2
# SKOV3 = assay: as above; conditions: Gynecologic cancer cell panel viability, ATPlite luminescence, 48 h; series mostly up to 57.5 µM
# How it was run: as §2
# Tov-21-G = assay: as above; conditions: Gynecologic cancer cell panel viability, ATPlite luminescence, 48 h; series mostly up to 57.5 µM
# How it was run: as §2
# Tov112D = assay: as above; conditions: Gynecologic cancer cell panel viability, ATPlite luminescence, 48 h; series mostly up to 57.5 µM
# How it was run: as §2
# [1] = Drug repurposing screens with cells derived from glioblastoma tumor samples (AID 1345199); conditions: GBM patient neurospheres viability, ATP luminescence, 48 h; further: nearly all actives have a fitted effect of over 40% in size; further: potency means the concentration at half of the fitted maximal effect
# How it was run: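 Four patient lines of CD133+ GBM neurospheres were screened at several concentrations; hits were retested in those lines plus three slower-growing GBM lines, using 48-hour treatment and ATP-based viability.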
# CAOV3 = assay: Primary qHTS to identify gynecologic anti-cancer compounds using libraries of approved drugs and bioactive compounds (AID 1345084); conditions: Gynecologic cancer cell panel viability, ATPlite luminescence, 48 h; series mostly up to 57.5 µM; further: nearly all actives have a fitted effect of over 55% in size
# How it was run: as §2
# [2] = at 45.9 µM (top of the series), tumour line B
# [3] = at 45.9 µM (top of the series), tumour line D
# [4] = at 46 µM (top of the series), tumour line A
# [5] = at 46.1 µM (top of the series), tumour line C
# [6] = at 20 µM (top of the series), tumour line C
# [7] = at 21.2 µM (top of the series), tumour line B
# [8] = at 21.2 µM (top of the series), tumour line D
# [9] = at 21.3 µM (top of the series), tumour line A
smiles,measurement,setting,value
CCCNC(C)(C)COC(=O)c1ccccc1,outcome,MCC-13,inactive
same,outcome,MCC-26,inactive
same,outcome,MKL-1,inactive
same,outcome,MKL-2,inactive
same,outcome,UISO,inactive
same,outcome,WaGa,inactive
same,outcome,C33A,inactive
same,outcome,CASKI,inactive
same,outcome,Es-2,inactive
same,outcome,HeLa,inactive
same,outcome,Hek293T,inactive
same,outcome,JEG-3,inactive
same,Potency,OV90,inactive
same,outcome,PA-1,inactive
same,outcome,SKOV3,inactive
same,outcome,Tov-21-G,inactive
same,outcome,Tov112D,inactive
same,"activity, negative = cell killing",[1]; [2],-3.47%
same,"activity, negative = cell killing",[1]; [3],11.4%
same,"activity, negative = cell killing",[1]; [4],-6.31%
same,"activity, negative = cell killing",[1]; [5],1.22%
NC(=O)[C@@H]1CSSCCC(=O)N[C@@H](CCCCN=C(N)N)C(=O)NCC(=O)N[C@@H](CC(=O)O)C(=O)N[C@@H](Cc2c[nH]c3ccccc23)C(=O)N2CCC[C@H]2C(=O)N1 ([Mpa][hArg]GDWPC-NH2; disulfide 1-7),outcome,MCC-13,inactive
same,outcome,MCC-26,inactive
same,outcome,MKL-1,inactive
same,outcome,MKL-2,inactive
same,outcome,UISO,inactive
same,outcome,WaGa,inactive
same,outcome,C33A,inactive
same,outcome,CASKI,inactive
same,outcome,Es-2,inactive
same,outcome,HeLa,inactive
same,outcome,Hek293T,inactive
same,outcome,JEG-3,inactive
same,Potency,OV90,inactive
same,outcome,PA-1,inactive
same,outcome,SKOV3,inactive
same,outcome,Tov-21-G,inactive
same,outcome,Tov112D,inactive
same,"activity, negative = cell killing",[1]; [2],1.12%
same,"activity, negative = cell killing",[1]; [3],4.68%
same,"activity, negative = cell killing",[1]; [4],-11%
same,"activity, negative = cell killing",[1]; [5],-19.2%
O=C(/C=C/c1ccc(O)c(O)c1)O[C@@H]1C[C@@](OC(=O)/C=C/c2ccc(O)c(O)c2)(C(=O)O)C[C@@H](O)[C@@H]1O,outcome,MCC-13,inactive
same,outcome,MCC-26,inactive
same,outcome,MKL-1,inactive
same,outcome,MKL-2,inactive
same,outcome,UISO,inactive
same,outcome,WaGa,inactive
same,outcome,C33A,inactive
same,outcome,CASKI,inactive
same,outcome,Es-2,inactive
same,outcome,HeLa,inactive
same,outcome,Hek293T,inactive
same,outcome,JEG-3,inactive
same,Potency,OV90,inactive
same,outcome,PA-1,inactive
same,outcome,SKOV3,inactive
same,outcome,Tov-21-G,inactive
same,outcome,Tov112D,inactive
same,"activity, negative = cell killing",[1]; [2],1.43%
same,"activity, negative = cell killing",[1]; [3],-4.97%
same,"activity, negative = cell killing",[1]; [5],-11.7%
same,Potency,[1]; tumour line A,28.2 µM (active)
NS(=O)(=O)c1cc(-c2nn[nH]n2)c(NCc2cccs2)cc1Cl,outcome,MCC-13,inactive
same,outcome,MCC-26,inactive
same,outcome,MKL-1,inactive
same,outcome,MKL-2,inactive
same,outcome,UISO,inactive
same,outcome,WaGa,inactive
same,outcome,C33A,inactive
same,outcome,CASKI,inactive
same,outcome,Es-2,inactive
same,outcome,HeLa,inactive
same,outcome,Hek293T,inactive
same,outcome,JEG-3,inactive
same,outcome,PA-1,inactive
same,outcome,Tov-21-G,inactive
same,outcome,Tov112D,inactive
same,"activity, negative = cell killing",[1]; [2],0.416%
same,"activity, negative = cell killing",[1]; [3],-1.64%
same,"activity, negative = cell killing",[1]; [5],-29.2%
CCN1CC(CCN2CCOCC2)C(c2ccccc2)(c2ccccc2)C1=O (stereo unspecified),outcome,MCC-13,inactive
same,outcome,MCC-26,inactive
same,outcome,MKL-1,inactive
same,outcome,MKL-2,inactive
same,outcome,UISO,inactive
same,outcome,WaGa,inactive
same,outcome,C33A,inactive
same,outcome,CASKI,inactive
same,outcome,Es-2,inactive
same,outcome,HeLa,inactive
same,outcome,Hek293T,inactive
same,outcome,JEG-3,inactive
same,Potency,OV90,inactive
same,outcome,PA-1,inactive
same,outcome,Tov-21-G,inactive
same,outcome,Tov112D,inactive
same,"activity, negative = cell killing",[1]; [2],-13.3%
same,"activity, negative = cell killing",[1]; [3],-11.4%
same,"activity, negative = cell killing",[1]; [5],-23.7%
Cc1ccc(S(=O)(=O)NC(=O)NC2CCCCC2)cc1,outcome,MCC-13,inactive
same,outcome,MCC-26,inactive
same,outcome,MKL-1,inactive
same,outcome,MKL-2,inactive
same,outcome,UISO,inactive
same,outcome,WaGa,inactive
same,outcome,C33A,inactive
same,outcome,CASKI,inactive
same,outcome,Es-2,inactive
same,outcome,HeLa,inactive
same,outcome,Hek293T,inactive
same,outcome,JEG-3,inactive
same,Potency,OV90,inactive
same,outcome,PA-1,inactive
same,outcome,SKOV3,inactive
same,outcome,Tov-21-G,inactive
same,outcome,Tov112D,inactive
same,"activity, negative = cell killing",[1]; [2],-0.759%
same,"activity, negative = cell killing",[1]; [3],4.18%
same,"activity, negative = cell killing",[1]; [5],-11.1%
COCC(=O)Nc1c(I)c(C(=O)NCC(O)CO)c(I)c(C(=O)N(C)CC(O)CO)c1I (stereo unspecified),outcome,MCC-13,inactive
same,outcome,MCC-26,inactive
same,outcome,MKL-1,inactive
same,outcome,MKL-2,inactive
same,outcome,UISO,inactive
same,outcome,WaGa,inactive
same,outcome,C33A,inactive
same,outcome,CAOV3,inactive
same,outcome,CASKI,inactive
same,outcome,HeLa,inactive
same,outcome,Hek293T,inactive
same,outcome,JEG-3,inactive
same,Potency,OV90,inactive
same,outcome,PA-1,inactive
same,outcome,SKOV3,inactive
same,outcome,Tov-21-G,inactive
same,outcome,Tov112D,inactive
same,"activity, negative = cell killing",[1]; [6],5.9%
same,"activity, negative = cell killing",[1]; [7],-2.18%
same,"activity, negative = cell killing",[1]; [8],-2.4%
same,"activity, negative = cell killing",[1]; [9],-10.5%
CC(=O)Nc1cccc(O)c1,outcome,MCC-13,inactive
same,outcome,MCC-26,inactive
same,outcome,MKL-1,inactive
same,outcome,MKL-2,inactive
same,outcome,UISO,inactive
same,outcome,WaGa,inactive
same,outcome,C33A,inactive
same,outcome,CASKI,inactive
same,outcome,Es-2,inactive
same,outcome,HeLa,inactive
same,outcome,Hek293T,inactive
same,outcome,JEG-3,inactive
same,Potency,OV90,inactive
same,outcome,PA-1,inactive
same,outcome,SKOV3,inactive
same,outcome,Tov-21-G,inactive
same,outcome,Tov112D,inactive
same,"activity, negative = cell killing",[1]; [2],-7.47%
same,"activity, negative = cell killing",[1]; [3],-9.18%
same,"activity, negative = cell killing",[1]; [5],-17.1%
C1CCN2C[C@@H]3C[C@@H](CN4CCCC[C@@H]34)[C@H]2C1,outcome,MCC-13,inactive
same,outcome,MCC-26,inactive
same,outcome,MKL-1,inactive
same,outcome,MKL-2,inactive
same,outcome,UISO,inactive
same,outcome,WaGa,inactive
same,outcome,C33A,inactive
same,outcome,CASKI,inactive
same,outcome,Es-2,inactive
same,outcome,HeLa,inactive
same,outcome,Hek293T,inactive
same,outcome,JEG-3,inactive
same,outcome,PA-1,inactive
same,outcome,SKOV3,inactive
same,outcome,Tov-21-G,inactive
same,outcome,Tov112D,inactive
same,"activity, negative = cell killing",[1]; [6],4.02%
same,"activity, negative = cell killing",[1]; [7],-1.82%
same,"activity, negative = cell killing",[1]; [8],-18%
same,"activity, negative = cell killing",[1]; [9],-22%
CN1CC(=O)NC1=N,outcome,MCC-13,inactive
same,outcome,MCC-26,inactive
same,outcome,MKL-1,inactive
same,outcome,MKL-2,inactive
same,outcome,UISO,inactive
same,outcome,WaGa,inactive
same,outcome,C33A,inactive
same,outcome,CASKI,inactive
same,outcome,Es-2,inactive
same,outcome,HeLa,inactive
same,outcome,Hek293T,inactive
same,outcome,JEG-3,inactive
same,Potency,OV90,inactive
same,outcome,SKOV3,inactive
same,outcome,Tov-21-G,inactive
same,outcome,Tov112D,inactive
same,"activity, negative = cell killing",[1]; [2],-7.86%
same,"activity, negative = cell killing",[1]; [3],-12.2%
same,"activity, negative = cell killing",[1]; [4],-16.7%
same,"activity, negative = cell killing",[1]; [5],-13.9%
CCOC(=O)[C@H](CCc1ccccc1)N[C@@H](C)C(=O)N1Cc2cc(OC)c(OC)cc2C[C@H]1C(=O)O,outcome,MCC-13,inactive
same,outcome,MCC-26,inactive
same,outcome,MKL-1,inactive
same,outcome,MKL-2,inactive
same,outcome,UISO,inactive
same,outcome,WaGa,inactive
same,outcome,C33A,inactive
same,outcome,CASKI,inactive
same,outcome,Es-2,inactive
same,outcome,HeLa,inactive
same,outcome,Hek293T,inactive
same,outcome,JEG-3,inactive
same,Potency,OV90,inactive
same,outcome,PA-1,inactive
same,outcome,SKOV3,inactive
same,outcome,Tov-21-G,inactive
same,outcome,Tov112D,inactive
same,"activity, negative = cell killing",[1]; [2],-9.77%
same,"activity, negative = cell killing",[1]; [3],-6.92%
same,"activity, negative = cell killing",[1]; [5],-6.4%
